This is a sample that favours compounds with a hit; in the whole collection about 6.2% have one here.
SUMO Mot1 rescue – inhibitors of SUMOylation pathway: yeast Mot1-301 growth rescue | S. cerevisiae Mot1-301 growth rescue, ATP luminescence, 38.5C; percent above DMSO median, 100 means doubled | 320,000 compounds, 1% hits | growth rescue, % at 18.8 µM;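 active = every valid replicate shows activation above 250% relative to neutral control wells; inactive = the rest, any valid replicate at or below 250%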
GRIN3A LBD mod – modulators (binders) of human NR3A ligand-binding domain; NR3A LBD differential scanning fluorimetry, Tm shift; 0% = protein alone, 100% = glycine-bound protein; Tm shift relative to glycine control, % at 25 µM; 340,000 compounds, 2.5% hits; AID 1259313;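 active = melting temperature shift of at least 10% of the positive control shift, at one fixed dose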
AI-2 QS mod – modulates the Vibrio harveyi AI-2 quorum sensing system; Vibrio harveyi JMH597 AI-2 luminescence/OD600 ratio, 9 h; active compounds read low; strain lacks LuxN and CqsS sensors; 0 = neutral-control median; 300,000 compounds, 0.4% hits; activity change, % at 7.5 µM; in the data active = activity change below about -75%, passing the limit was not always enough;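 also: luminescence divided by OD600 gain over 9 h not by final OD600 alone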
Cardio protect – protects H9c2 cardiomyocytes from peroxide injury; H2O2 injury protection, ATPLite, 2 h; protection from H2O2 cell death, % at 20 µM; 360,000 compounds, 0.63% hits;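 active = compounds giving at least 50% protection of heart cells from peroxide-induced death in the single-dose screen, raw or plate-pattern-corrected value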
NTR1 agonist – agonists of human neurotensin receptor NTR1; NTR1-U2OS beta-arrestin-GFP spot imaging, agonist mode; P30989; 330,000 compounds, 0.17% hits; activation, % at 20 µM;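 active = activation at or above 40% of the spot to cytoplasm intensity ratio, with at least 20 cells analyzed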
Target sequence (P30989 whole entry, looked up): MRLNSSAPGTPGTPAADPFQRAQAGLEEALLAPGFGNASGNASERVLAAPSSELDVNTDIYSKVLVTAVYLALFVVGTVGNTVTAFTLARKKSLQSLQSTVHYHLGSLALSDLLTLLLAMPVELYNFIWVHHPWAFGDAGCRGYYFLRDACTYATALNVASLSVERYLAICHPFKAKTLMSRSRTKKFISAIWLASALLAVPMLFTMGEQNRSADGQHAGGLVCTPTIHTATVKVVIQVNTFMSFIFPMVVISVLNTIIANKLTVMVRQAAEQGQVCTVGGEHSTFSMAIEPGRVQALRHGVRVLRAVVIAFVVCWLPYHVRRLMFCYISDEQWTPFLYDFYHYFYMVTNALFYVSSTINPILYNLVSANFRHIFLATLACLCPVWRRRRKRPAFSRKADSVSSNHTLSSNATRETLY
AHR activator – human AHR activation; activation, % at 5 µM; 320,000 compounds, 2.5% hits; AHR-responsive luciferase reporter cells, luminescence; P35869; in the data active = activation above about 47%
Of the large screens only hits and unclear results are named; the others gave an inactive call.

Cc1ccc(NC(=O)c2ncn(CC(=O)N[C@H](C)c3cccc4ccccc34)n2)cc1C	GRIN3A LBD mod 18 (no result: SUMO Mot1 rescue, AI-2 QS mod, AHR activator)
CC(=O)NS(=O)(=O)c1ccc(NC(=O)C(Sc2ccccc2)c2ccccc2)cc1 (centres undefined)	none
CCN(Cc1ccccc1)S(=O)(=O)c1ccc2oc(C(=O)O)c(C)c2c1	none
COc1ccc(CCNCC(O)Cn2c3ccccc3c3ccccc32)cc1OC (centres undefined)	none
CC(NC(=O)c1ccco1)c1ccc(-n2ccnc2)cc1 (centres undefined)	none
O=C(CSc1nc2ccccc2c(=O)[nH]1)N1CCOCC1	Cardio protect 67.4
Cc1nc2ccc(NC(=O)c3cc([N+](=O)[O-])cc([N+](=O)[O-])c3Cl)cc2s1	GRIN3A LBD mod 17.9 (no result: AI-2 QS mod, NTR1 agonist)
O=C(Nc1cccc(Cl)c1)c1ccc(F)c(S(=O)(=O)NCc2ccc3c(c2)OCO3)c1	GRIN3A LBD mod 13
COc1c(Br)cc([N+](=O)[O-])c(OC)c1C(=O)NC(=O)Nc1cc(Cl)cc(Cl)c1	GRIN3A LBD mod 13.1
O=C(C1CCCN(Cc2cccs2)C1)N1CCCCCC1 (centres undefined)	GRIN3A LBD mod 10.8
CCCCOC(=O)c1ccc(-c2ccc(/C=N/NC(=S)NCC)o2)cc1	none
COc1ccc(C#Cc2cccc(-c3nc(C(=O)NCc4ccc(Oc5ccccc5)cc4)cc4c3[C@@H](CCO)N(S(=O)C(C)(C)C)C4)c2)cc1OC (some centres undefined)	none (no result: SUMO Mot1 rescue, GRIN3A LBD mod, AI-2 QS mod, NTR1 agonist, AHR activator)
Cc1ccc(-n2nc(C)c3c2OC(N)=C(C#N)C3c2ccco2)cc1 (centres undefined)	AHR activator 63
Oc1ccc(Nc2nc(-c3ccc4ccccc4c3)cs2)cc1	AHR activator 64.0 (no result: GRIN3A LBD mod)
CC(O)CNc1nc2c(c(=O)n(C)c(=O)n2C)n1C/C=C/c1ccccc1 (centres undefined)	none
CC(Sc1nnc(NCc2ccccc2)s1)C(=O)Nc1ccc2c(c1)C(=O)c1ccccc1C2=O (centres undefined)	AHR activator 50
Cc1ccc(S(=O)(=O)CCC(=O)OC2CC(C)OC2=O)cc1 (centres undefined)	none (no result: AI-2 QS mod)
O=C(COC(=O)/C=C/c1cccc(Cl)c1)NCCC1=CCCCC1	GRIN3A LBD mod 17
CC(NC(=O)C(=O)NCCN1CCN(C(=O)c2ccc([N+](=O)[O-])cc2)CC1)c1ccccc1 (centres undefined)	none
S=C(NCCc1cccc(Cl)c1)NC1CCCCC1	GRIN3A LBD mod 12 (no result: AHR activator)
O=C(c1ccco1)N1CCN(S(=O)(=O)c2c(Cl)cccc2Cl)CC1	none
CCOC(=O)c1c(O)c2ccccc2n(-c2ccccc2)c1=O	GRIN3A LBD mod 11
Cc1[nH]c(=S)[nH]c(=O)c1CCCO	none
O=c1cc(CN2CCCCCC2)nc2sccn12	none
C[C@@H]1CN([C@@H](C)CO)C(=O)c2ccccc2-c2ccccc2CO[C@@H]1CN(C)S(=O)(=O)c1ccc(C(F)(F)F)cc1	none (no result: SUMO Mot1 rescue, GRIN3A LBD mod, AI-2 QS mod, NTR1 agonist, AHR activator)
CC(=O)c1ccc(NC(=O)c2ccc(COc3ccccc3[N+](=O)[O-])o2)cc1	GRIN3A LBD mod 13
CC(C)(C)c1ccc(-c2cc(C(=O)NNC(=O)Nc3ccccc3)c3ccccc3n2)cc1	GRIN3A LBD mod 12
COc1ccc(-c2nn(-c3ccccc3)cc2/C=C/C(=O)N(C)CC(=O)Nc2cccc(F)c2)cc1OC	GRIN3A LBD mod 10.8 (no result: SUMO Mot1 rescue, AI-2 QS mod, NTR1 agonist, AHR activator)
c1ccc(-c2nnsc2Sc2ccccn2)cc1	GRIN3A LBD mod 14.1
COc1ccc(-c2cn3c(C)c(C(=O)Nc4cccc(NC(C)=O)c4)sc3n2)cc1	GRIN3A LBD mod 13
COc1ccc(N2CCN(S(=O)(=O)CCNC(=O)C3CC3)CC2)cc1	GRIN3A LBD mod 13
CC(=O)Nc1ccc(Nc2nc(-c3cc4ccccc4oc3=O)cs2)cc1	none (no result: AHR activator)
Cc1ccc(NS(=O)(=O)c2ccc(NC(=O)CSc3ccc(Cl)cc3)cc2)c(C)c1	GRIN3A LBD mod 23
Clc1cc(Cl)cc(Nc2ncnc(-n3cccc3)n2)c1	AHR activator 54
Cc1cc(O)c(C(C[N+](=O)[O-])c2ccc(Cl)cc2)c(=O)o1 (centres undefined)	none
CC(C)CN(C(=O)C1=COCCO1)c1c(N)n(Cc2ccccc2)c(=O)[nH]c1=O	none (no result: SUMO Mot1 rescue, GRIN3A LBD mod, AI-2 QS mod, NTR1 agonist, AHR activator)
COc1cccc(C(=O)OCC(=O)N2CCc3ccccc3C2)c1OC	none (no result: AI-2 QS mod)
CCOC(=O)c1sc(NC(=O)CSc2nc(C)cc(C)n2)c(C#N)c1C	none
CC1Cc2cc(/C(O)=C3/C(=O)C(=O)N(CCCN4CCOCC4)C3c3ccc(C(C)C)cc3)ccc2O1 (centres undefined)	none
Cc1ccc(-n2nc(C(=O)N3CCOCC3)cc2-c2ccc(Cl)cc2)cc1	none

Screening data: PubChem, several laboratories
